Measured values from PubChem BioAssay AID2803 (The Scripps Research Institute Molecular Screening Center, 2010).
Among all 2,000 compounds or so, about 1,300 (65%) were called active. Cut-off read from the data, not from the text of the source: active = inhibition above about 43%; inactive = the rest. So high a share suggests a set chosen from earlier hits. Only a sample is shown.

target: Prolyl endopeptidase-like (Homo sapiens) (UniProt Q4J6C6); test: human PREPL enzyme inhibitors, confirmation, biochemical, fluorescence polarization (AID 2803); details: recombinant PREPL, fluorescence polarization activity probe; at 5.96 µM; active compounds read high;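 note: 0% = protein with DMSO and 100% = wells lacking protein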
Sequence (Q4J6C6 whole entry, looked up): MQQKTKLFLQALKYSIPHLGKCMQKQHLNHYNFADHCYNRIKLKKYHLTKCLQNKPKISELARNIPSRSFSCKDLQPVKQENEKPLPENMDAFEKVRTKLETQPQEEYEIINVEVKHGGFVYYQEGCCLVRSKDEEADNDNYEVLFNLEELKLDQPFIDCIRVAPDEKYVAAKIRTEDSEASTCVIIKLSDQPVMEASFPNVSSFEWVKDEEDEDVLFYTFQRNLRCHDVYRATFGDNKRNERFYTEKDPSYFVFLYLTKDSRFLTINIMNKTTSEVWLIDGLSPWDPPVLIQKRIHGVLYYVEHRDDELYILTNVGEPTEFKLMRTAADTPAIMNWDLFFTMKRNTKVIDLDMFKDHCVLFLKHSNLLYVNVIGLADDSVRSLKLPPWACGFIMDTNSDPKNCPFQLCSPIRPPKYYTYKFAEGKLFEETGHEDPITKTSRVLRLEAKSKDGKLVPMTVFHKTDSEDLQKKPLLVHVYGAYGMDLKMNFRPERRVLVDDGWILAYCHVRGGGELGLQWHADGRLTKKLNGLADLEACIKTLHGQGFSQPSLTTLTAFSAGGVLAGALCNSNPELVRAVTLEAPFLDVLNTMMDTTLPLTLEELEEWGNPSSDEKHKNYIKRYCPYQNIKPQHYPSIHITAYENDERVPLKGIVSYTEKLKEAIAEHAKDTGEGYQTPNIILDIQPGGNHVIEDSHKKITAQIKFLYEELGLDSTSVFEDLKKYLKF

| SMILES | inhibition |
| --- | --- |
| O=C(NCC(c1cccnc1)N1CCN(c2ccccc2)CC1)Oc1ccccc1 (stereo not drawn) | 39.3% (inactive) |
| COc1ccc2[nH]c3c(c2c1)CCN[C@H]3C | 23.7% (inactive) |
| CCOc1cccc(=NC2CCCCC2)c2c(C)[nH]c(C)c12 | 54.4% (active) |
